# Assay outcomes deposited in PubChem by National Center for Advancing Translational Sciences (NCATS).
# NS1 inh: qHTS Assay for Inhibitors of Influenza NS1 Protein Function; 270,000 tested, 0.4% active; Potency, µM (doses to about 46.1 µM), for inactives: at the top dose activity, positive = more growth; calls by dose curve; also: potency is read from the fitted curve at half-maximal effect; actives are rising curves; nearly all actives have a fitted effect of over 50% in size
#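 Compounds were scored for reversing the slow growth caused by influenza A NS1 in S. cerevisiae, measured by optical density at 600 nm. Assay medium contained 2% galactose at pH 6.0; NS1-free yeast of the same strain were the positive control.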
# Pf growth 48h: Primary qHTS for delayed death inhibitors of the malarial parasite plastid, 48 hour incubation | AID 504832, 2011 | P. falciparum luciferase growth in erythrocytes, 48 h | 310,000 tested, 5.9% active | Potency, µM (titrated, usually from 28.7 µM), for inactives: top-dose activity change, negative = inhibition, hits mostly inhibitors; also: potency is read from the fitted curve at half-maximal effect; % is scaled to controls: 0 for no effect and ±100 for the full control effect
#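 Firefly luciferase activity from engineered P. falciparum reports growth; inhibitors lower the luminescent signal. Cultures contained 2% hematocrit erythrocytes at 0.1% final parasitemia.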
# CHX counter: Cycloheximide Counterscreen for Small Molecule Inhibitors of Shiga Toxin; cell reporter, cycloheximide protein synthesis inhibition counterscreen; max response, %; 300,000 tested, 12% active; AID 2314, 2010; in the data active = max response mostly above about 13%, no sharp cut-off; inactive = mostly below about 14%; also: read at 38.3 µM for the half of the compounds with a filed dose; 0% is about no effect
# Pf growth 96h: Primary qHTS for delayed death inhibitors of the malarial parasite plastid, 96 hour incubation. P. falciparum luciferase reporter growth, 96 h. Potency, µM (titrated, usually from 28.7 µM), inactives show top-dose activity change, negative = inhibition, most hits filed as inhibitors. 320,000 tested, 6.9% active. AID 504834, 2011; also: potency is read from the fitted curve at half-maximal effect; % is scaled to controls: 0 for no effect and ±100 for the full control effect
#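 Plates of compound plus infected erythrocytes (2% hematocrit, 0.05% parasitemia final) incubate 96 hours, 37 C, 5% CO2. Detection reagent added; reduced luminescence from the parasites' luciferase reporter flags inhibition.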
# Shiga toxin inh: A qHTS for Small Molecule Inhibitors of Shiga Toxin; Vero cells, Shiga toxin protein synthesis inhibition reporter; 290,000 tested, 9.2% active; inhibition, % at 38.7 µM; in the data active = inhibition mostly above about 28%, no sharp cut-off; inactive = mostly below about 43%; also: 0% is about no effect
# FBPA Giardia inh: qHTS Assay for Inhibitors of Fructose-1,6-bisphosphate Aldolase from Giardia Lamblia | 290,000 tested, 0.71% active | Potency, µM (doses to about 59.6 µM), for the others: at the highest dose activity, negative = inhibition, hits mostly inhibitors | purified Giardia FBPA | A8B2U2; also: potency is read from the fitted curve at half-maximal effect; % is scaled to controls: 0 for no effect and ±100 for the full control effect; nearly all actives have a fitted effect of over 55% in size
# Target sequence (A8B2U2 whole entry, looked up): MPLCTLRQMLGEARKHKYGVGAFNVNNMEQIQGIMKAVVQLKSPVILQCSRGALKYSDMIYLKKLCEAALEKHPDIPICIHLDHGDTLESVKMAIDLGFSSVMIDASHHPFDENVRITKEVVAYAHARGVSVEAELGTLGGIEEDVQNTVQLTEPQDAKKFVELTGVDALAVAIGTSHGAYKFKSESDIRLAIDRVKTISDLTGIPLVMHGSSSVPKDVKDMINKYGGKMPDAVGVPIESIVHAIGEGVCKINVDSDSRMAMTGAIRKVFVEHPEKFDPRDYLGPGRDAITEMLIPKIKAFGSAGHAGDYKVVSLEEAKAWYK
#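 40 nM FBPA preincubated 10 min at RT with compound (up to 57.5 uM final), then substrate plus GAPDH/TPI/NAD/arsenate coupling and diaphorase/resazurin added. Fluorescence read after 20 min at RT, 525/598 nm.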
# The depositor's hits bear a star; i = inactive; ? = inconclusive; / = no result given; [ ] = another dose, or the depositor's remark. Most compounds without a hit are left out; they make up all but 21% or so of the library. Unless noted, calls follow the shape of the dose curve; as a rule, active = well fitted curve in the direction sought with a large enough effect; inconclusive = small, poorly fitted or top-dose-only effect, or another doubt; inactive = no such curve, though single readings can be large; an effect the other way counts as inactive or inconclusive.
SMILES,NS1 inh,Pf growth 48h,CHX counter,Pf growth 96h,Shiga toxin inh,FBPA Giardia inh
Cc1cc(NC(=O)COC(=O)C2CC2)ccc1Br,/,-7%,/,-2%,/,/
CSc1cccc(NC(=O)c2ccco2)c1,-110%,85%,30*,/,108*,-4%
COc1ccccc1NC(=O)C(=O)NCC1COc2ccccc2O1 (centres undefined),-10%,14%,23*,7%,14,-2%
COCCN1C(=O)N[C@@H](c2cccc(C(F)(F)F)c2)C(C(C)=O)=C1C,/,/,/,/,/,5%
CCc1ccccc1NC1c2ccccc2C(=O)N1c1cc(C)ccn1 (centres undefined),-4%,13µM*,1,50%,25,-3%
Cc1cc(C(=O)CN2C(=O)NC3(CCCCC3)C2=O)c(C)n1-c1ccc2c(c1)OCO2,6%,?,1,13µM*,-10,3%
O=C(Cc1ccc(Cl)cc1Cl)NCC1(N2CCOCC2)CCCCC1,/,-12%,3,0%,-24,1%
CN(C)c1ccc2nc3c(C(=O)O)cc(=O)c(O)c-3oc2c1,-10%,/,/,/,/,/
CCOc1ccc(NC(=O)CC2SC(=O)N(c3ccccc3)C2=O)cc1 (centres undefined),9%,39%,21*,?,44*,-1%
COC(=O)C(CC(C)C)NC(=O)C(N)Cc1ccccc1 (centres undefined),14%,15%,2,174%,-6,-8%
CCN1CCc2c(sc(NC(=O)Nc3ccc(Cl)c(Cl)c3)c2C(N)=O)C1,-28%,12µM*,-5,27%,-6,-11%
COc1ccc(-c2cc(N3C(=O)Nc4ccccc4N3O)n[nH]2)cc1OC,11%,12%,13*,10%,19,0%
Nc1nn(-c2cccc(F)n2)cc1-c1ccccc1,0%,i,40*,i,107*,-8%
COc1cccc(C(=O)Nc2ccc(NC(C)=O)cn2)c1,-2%,306%,31*,/,65*,-2%
O=C1NC(=S)N/C1=C/C=C/c1ccccc1,/,10%,43*,?,35,-1%
Cc1ccc(OCC(=O)N2CCN(S(=O)(=O)c3ccccc3[N+](=O)[O-])CC2)cc1,-2%,9.3µM*,-3,30%[5.75 µM],-2,0%
Cc1noc(NC(=O)c2ccc(Cl)cc2)c1Cl,/,-27%,44*,-13%,66*,-3%
O=C(N/N=C/c1c[nH]c2ccccc12)c1ccc(Br)cc1,-19%,20%,32*,?,54*,-1%
O=C(CN1CCCCC1)Nc1ccccc1NC(=O)CN1CCCCC1,7%,2%,-4,63%,6,1%
COc1ccc(C(=O)O)cc1S(=O)(=O)Nc1ccc(Oc2ccccc2)cc1,/,?,/,-19%,/,/
CC(C)c1cc(N2CCOCC2)n2ncc(-c3ccccc3)c2n1,-3%,-13%,13,-8%,16,5%
Cc1cccc[n+]1CC(=O)/C=C1\N(C)c2ccccc2C1(C)C,1%,2.9µM*,3,2.9µM*,7,-4%
O=C(NC1CC1)c1nc(Cn2cc([N+](=O)[O-])cn2)no1,3%,13%,-8,-20%,2,/
COc1ccc(OC)c(C(=O)C2COC(=O)C2)c1 (centres undefined),0%,10µM*,-1,49%,6,5%
O=c1cc(-c2ccc3c(c2)OCO3)oc2ccccc12,13%,148%,21*,?,35,5%
SMILES,NS1 inh,Pf growth 48h,CHX counter,Pf growth 96h,Shiga toxin inh,FBPA Giardia inh
COc1ccc2[nH]c3c4c(ccc3c2c1)C(=O)C=CC4=O,-26%,?,38*,?,89*,?
CN(C)S(=O)(=O)c1cccc(NC(=O)CO/N=C(\N)c2ccccc2)c1,/,-7%,/,24%,/,/
O=c1[nH]c2ccccc2c(O)c1-c1ccccc1[N+](=O)[O-],7%,18%,-3,0%,-32,-5%
Cc1ccccc1OC(=O)c1cccc(S(=O)(=O)N2CCN(C)CC2)c1,/,13%,/,-11%,/,/
CC(C)C(NC(=O)C1CCCCC1)C(=O)NCCc1ccccc1 (centres undefined),/,9%,-1,?,1,1%
COc1ccc(Cc2nc3ccc(C(=O)N4CCCCC4CCO)cc3o2)cc1 (centres undefined),-8%,-21%,24,7.4µM*,16,-5%
O=c1[nH]c(O)c(C=Nc2ccccc2[N+](=O)[O-])c(=O)[nH]1,/,29%,1,5%,15,-10%
COc1cc(CN2CCCC(N3CCN(c4ccc(F)cc4)CC3)C2)ccc1F (centres undefined),?,2.1µM*,9,0.66µM*,-8,16%
Cc1cc(NC(=O)CSc2nnc(-c3ccc4c(c3)OCCO4)o2)no1,-4%,23%,22*,-14%,121*,11%
COc1ccc(/C=C2\COc3ccccc3C2=O)cc1OC,-38%,15%,45*,-65%,65*,-3%
c1ccc(CN2CCC3(CC2)SSC2(CCN(Cc4ccccc4)CC2)SS3)cc1,-3%,/,/,/,/,/
CCOC(=O)CSc1ccc2ccccc2n1,-6%,23%,4,14%,19,-10%
COc1ccc(/C=N/n2c(C)nnc2C)c(OC)c1OC,7%,1%,6,36%,68*,-1%
CC(C)C(=O)Nc1ccc(-c2nc3ncccc3o2)cc1,-18%,166%,29*,?,41*,0%
CC(=O)c1ccc(NC(=S)NC(NC(=O)c2ccco2)C(Cl)(Cl)Cl)cc1 (centres undefined),11%,/,1,-32%,-10,-6%
CN1CCN(NC(=S)Nc2ccc(Oc3ccccc3)cc2)CC1,-3%,-17%,-2,?,-3,1%
Cc1ccc(NC(=O)C(C)OC(=O)c2ccc(Cl)nc2)cc1S(=O)(=O)N1CCOCC1 (centres undefined),/,?,/,-10%,/,/
COCCN=C1OC(=O)N2C(=O)C3=C4C(C[C@H]5C(=O)N(CC(=O)OC)C(=O)[C@H]5[C@H]4[C@@]12Cc1ccccc1)[C@H]1C(=O)N(CC(=O)OC)C(=O)[C@H]1[C@H]3C (some centres undefined),/,/,/,/,/,-1%
